Source: PubChem BioAssay (NCATS)
Inconclusive results are not listed. Calls of active or inactive are those of the source. Calls follow the shape of the dose curve; as a rule, active = well fitted curve in the direction sought with a large enough effect; inconclusive = small, poorly fitted or top-dose-only effect, or another doubt; inactive = no such curve, though single readings can be large; an effect the other way counts as inactive or inconclusive.

How the values were obtained:
[1] = molecular target: Tyrosine-protein phosphatase non-receptor type substrate 1 (Homo sapiens) + Leukocyte surface antigen CD47 (Homo sapiens) (UniProt P78324+Q08722); experiment: CD47-SIRPalpha protein protein interaction - Alpha assay qHTS validation (AID 1347059);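 also: bead proximity luminescence from CD47 binding SIRPalpha after compound preincubation with SIRPalpha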
Tyrosine-protein phosphatase non-receptor type substrate 1 (Homo sapiens) + Leukocyte surface antigen CD47 (Homo sapiens), sequence (P78324 whole entry, looked up): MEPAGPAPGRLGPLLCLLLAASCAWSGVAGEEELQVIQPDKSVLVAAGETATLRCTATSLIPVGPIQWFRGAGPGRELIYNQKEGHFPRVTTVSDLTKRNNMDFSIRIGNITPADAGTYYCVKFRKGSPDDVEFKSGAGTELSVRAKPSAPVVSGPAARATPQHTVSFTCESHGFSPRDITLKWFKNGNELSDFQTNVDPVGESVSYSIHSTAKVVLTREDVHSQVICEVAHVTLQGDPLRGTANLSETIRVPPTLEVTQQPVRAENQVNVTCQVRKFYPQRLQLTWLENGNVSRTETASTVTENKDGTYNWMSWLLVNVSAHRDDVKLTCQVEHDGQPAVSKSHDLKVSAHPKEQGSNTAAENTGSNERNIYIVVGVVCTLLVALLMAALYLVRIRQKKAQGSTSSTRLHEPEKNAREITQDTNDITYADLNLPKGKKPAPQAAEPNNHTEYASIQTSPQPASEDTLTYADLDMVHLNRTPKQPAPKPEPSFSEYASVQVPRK
Tyrosine-protein phosphatase non-receptor type substrate 1 (Homo sapiens) + Leukocyte surface antigen CD47 (Homo sapiens), sequence (Q08722 whole entry, looked up): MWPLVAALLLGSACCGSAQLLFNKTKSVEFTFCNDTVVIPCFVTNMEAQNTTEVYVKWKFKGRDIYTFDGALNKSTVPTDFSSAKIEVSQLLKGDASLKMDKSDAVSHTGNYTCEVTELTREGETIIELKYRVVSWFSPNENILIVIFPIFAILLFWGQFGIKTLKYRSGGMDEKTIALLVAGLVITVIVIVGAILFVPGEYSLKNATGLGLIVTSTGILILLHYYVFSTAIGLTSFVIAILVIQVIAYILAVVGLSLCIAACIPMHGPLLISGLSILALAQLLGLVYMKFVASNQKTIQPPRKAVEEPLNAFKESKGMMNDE
Summary of the method: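 SIRPalpha-biotin 25 nM + cpd, 30 min RT, dark; add CD47-His 12.5 nM, 30 min; add Ni-NTA/SAV beads 10 ug/mL, 30 min; AlphaScreen. Buffer PBS pH 7.4 + 0.05% IGEPAL CA-630. Non-biotinylated SIRPalpha as control inhibitor.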

[2] = molecular target: Parathyroid hormone/parathyroid hormone-related peptide receptor (Homo sapiens) (UniProt Q03431); experiment: qHTS for PTHR1 Agonists: Optimization Screen against the NCGC LOPAC library (AID 1347079);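 also: GloSensor cAMP luminescence in HEK-293 GP2 cells expressing human PTHR1 with IBMX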
Parathyroid hormone/parathyroid hormone-related peptide receptor (Homo sapiens), sequence (Q03431 whole entry, looked up): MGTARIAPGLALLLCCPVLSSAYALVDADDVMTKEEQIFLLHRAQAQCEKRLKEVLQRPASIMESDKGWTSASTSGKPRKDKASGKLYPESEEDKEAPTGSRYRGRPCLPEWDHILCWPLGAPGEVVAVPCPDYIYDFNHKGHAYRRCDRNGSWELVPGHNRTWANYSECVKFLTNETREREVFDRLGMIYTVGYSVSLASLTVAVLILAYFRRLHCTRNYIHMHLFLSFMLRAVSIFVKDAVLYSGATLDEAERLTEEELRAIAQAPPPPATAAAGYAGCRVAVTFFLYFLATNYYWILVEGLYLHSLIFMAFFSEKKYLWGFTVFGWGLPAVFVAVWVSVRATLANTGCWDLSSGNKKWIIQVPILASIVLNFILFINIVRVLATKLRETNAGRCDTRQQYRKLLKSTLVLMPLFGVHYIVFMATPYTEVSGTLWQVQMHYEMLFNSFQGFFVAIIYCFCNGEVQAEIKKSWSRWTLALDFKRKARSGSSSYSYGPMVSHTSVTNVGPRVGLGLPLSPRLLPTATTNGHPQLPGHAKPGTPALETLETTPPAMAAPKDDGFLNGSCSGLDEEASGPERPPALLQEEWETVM
Summary of the method: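 Signal increase flags agonism. GP2 cells, derived from HEK-293, express human PTHR1 and a GloSensor cAMP construct.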

[3] = qHTS of pediatric cancer cell lines to identify multiple opportunities for drug repurposing: Primary screen for TC32 cells (AID 1347089); also: nearly all actives have a fitted effect of over 60% in size; also: potency is read from the fitted curve at half-maximal effect
Summary of the method: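 Measured quantity: luminescence from CellTiter-Glo, reflecting metabolically active TC32 cells following 48 h of compound. Curves came straight from multi-point titrations, with 8 or 11 points in primary and 11 in confirmatory screening.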

[4] = qHTS of pediatric cancer cell lines to identify multiple opportunities for drug repurposing: Primary screen for DAOY cells (AID 1347090); also: nearly all actives have a fitted effect of over 55% in size; also: potency is read from the fitted curve at half-maximal effect
Summary of the method: (§1)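 Viability measured as metabolically active cells via CellTiter-Glo luminescence following 48 hours of compound exposure, 11-point dilutions in confirmatory testing. 500-1,000 cells/well plated 5 hours before dosing; controls were DMSO and 2.3 µM bortezomib.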

[5] = qHTS of pediatric cancer cell lines to identify multiple opportunities for drug repurposing: Primary screen for SJ-GBM2 cells (AID 1347091); also: potency is read from the fitted curve at half-maximal effect
Summary of the method: as §1

[6] = qHTS of pediatric cancer cell lines to identify multiple opportunities for drug repurposing: Primary screen for A673 cells (AID 1347092); also: nearly all actives have a fitted effect of over 45% in size; also: potency is read from the fitted curve at half-maximal effect
Summary of the method: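 Cells are plated, rested 5 h, dosed by pintool, incubated 48 h, then lysed with CellTiter-Glo and read by luminescence. DMSO is the neutral control; bortezomib at 2.3 uM final is the positive control.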

[7] = qHTS of pediatric cancer cell lines to identify multiple opportunities for drug repurposing: Primary screen for SK-N-MC cells (AID 1347093); also: potency is read from the fitted curve at half-maximal effect
Summary of the method: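 Metabolically active cells were quantified by ATP-dependent luminescence (CellTiter-Glo, 15 min at room temperature) following 48 h treatment. Cells had been plated at 500-1,000 per well and settled for 5 h beforehand.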

[8] = qHTS of pediatric cancer cell lines to identify multiple opportunities for drug repurposing: Primary screen for NB-EBc1 cells (AID 1347095); also: potency is read from the fitted curve at half-maximal effect
Summary of the method: (§2)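 Readout: CellTiter-Glo luminescence, 48 h treatment. Controls DMSO (neutral) and bortezomib 2.3 µM final (positive). Potency and efficacy taken from primary-screen concentration-response curves.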

[9] = qHTS of pediatric cancer cell lines to identify multiple opportunities for drug repurposing: Primary screen for U-2 OS cells (AID 1347096); also: nearly all actives have a fitted effect of over 50% in size; also: potency is read from the fitted curve at half-maximal effect
Summary of the method: (§3)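 Viability after 48 h compound treatment at 37C, 500-1,000 cells/well, read as ATP luminescence with CellTiter-Glo. Primary screens used 11-point (MIPE, 0.78 nM-46 µM) or 8-point (NPC, 0.59 nM-46 µM) final concentrations; follow-up screens used 11-point dilutions.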

[10] = qHTS of pediatric cancer cell lines to identify multiple opportunities for drug repurposing: Primary screen for Saos-2 cells (AID 1347097); also: nearly all actives have a fitted effect of over 40% in size; also: potency is read from the fitted curve at half-maximal effect
Summary of the method: as §2

[11] = qHTS of pediatric cancer cell lines to identify multiple opportunities for drug repurposing: Primary screen for SK-N-SH cells (AID 1347098); also: nearly all actives have a fitted effect of over 65% in size; also: potency is read from the fitted curve at half-maximal effect
Summary of the method: (§4)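 Cells (500-1,000/well) rested 5 h, then received compounds for 48 h; metabolically active cells were measured by CellTiter-Glo luminescence. Final concentrations spanned up to 46 µM (MIPE, 11-point) or 0.59 nM-46 µM (NPC, 8-point) in primary screens, 11-point in follow-ups.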

[12] = qHTS of pediatric cancer cell lines to identify multiple opportunities for drug repurposing: Primary screen for NB1643 cells (AID 1347099); also: nearly all actives have a fitted effect of over 50% in size; also: potency is read from the fitted curve at half-maximal effect
Summary of the method: as §2

[13] = qHTS of pediatric cancer cell lines to identify multiple opportunities for drug repurposing: Primary screen for LAN-5 cells (AID 1347100); also: potency is read from the fitted curve at half-maximal effect
Summary of the method: as §3

[14] = qHTS of pediatric cancer cell lines to identify multiple opportunities for drug repurposing: Primary screen for Rh18 cells (AID 1347102); also: nearly all actives have a fitted effect of over 65% in size; also: potency is read from the fitted curve at half-maximal effect
Summary of the method: as §3

[15] = qHTS of pediatric cancer cell lines to identify multiple opportunities for drug repurposing: Primary screen for OHS-50 cells (AID 1347103); also: nearly all actives have a fitted effect of over 40% in size; also: potency is read from the fitted curve at half-maximal effect
Summary of the method: as §4

[16] = qHTS of pediatric cancer cell lines to identify multiple opportunities for drug repurposing: Primary screen for RD cells (AID 1347104); also: nearly all actives have a fitted effect of over 55% in size; also: potency is read from the fitted curve at half-maximal effect
Summary of the method: as §2

[17] = qHTS of pediatric cancer cell lines to identify multiple opportunities for drug repurposing: Primary screen for MG 63 (6-TG R) cells (AID 1347105); also: nearly all actives have a fitted effect of over 50% in size; also: potency is read from the fitted curve at half-maximal effect
Summary of the method: as §2

[18] = qHTS of pediatric cancer cell lines to identify multiple opportunities for drug repurposing: Primary screen for BT-37 cells (AID 1347094); also: potency is read from the fitted curve at half-maximal effect
Summary of the method: as §2

[19] = qHTS of pediatric cancer cell lines to identify multiple opportunities for drug repurposing: Primary screen for BT-12 cells (AID 1347101); also: nearly all actives have a fitted effect of over 25% in size; also: potency is read from the fitted curve at half-maximal effect
Summary of the method: as §4

[20] = qHTS of pediatric cancer cell lines to identify multiple opportunities for drug repurposing: Primary screen for control Hh wild type fibroblast cells (AID 1347106);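 also: series mostly up to about 46 µM; a drop in luminescence marks cytotoxicity and a rise apparent proliferation; nearly all actives have a fitted effect of over 55% in size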
Summary of the method: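 Cells (500-1,000/well) in growth media were settled 5 h at 37 degrees C, then given compounds for 48 h. Viability was read as CellTiter-Glo luminescence. Primary runs used MIPE at 11 points (0.78 nM-46 µM) and NPC at 8 points (0.59 nM-46 µM); follow-ups used 11 points.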

| SMILES | outcome [1] | outcome [2] | Potency [3] | Potency [4] | Potency [5] | Potency [6] | Potency [7] | Potency [8] | Potency [9] | Potency [10] | Potency [11] | Potency [12] | Potency [13] | Potency [14] | Potency [15] | Potency [16] | Potency [17] | Potency [18] | Potency [19] | Potency [20] |
| --- | --- | --- | --- | --- | --- | --- | --- | --- | --- | --- | --- | --- | --- | --- | --- | --- | --- | --- | --- | --- |
| O=c1c2ccccc2nc2n1CCc1c-2[nH]c2ccccc12 | inactive | inactive | inactive | inactive | inactive | inactive | inactive | inactive | inactive | inactive | inactive | inactive | inactive | inactive | inactive | inactive | inactive |  |  |  |
| COc1ccc(-c2cc3c(C)nc(N)nc3n(C3CCC(OCCO)CC3)c2=O)cn1 (stereo not given) |  |  | 186 nM (active) | 118 nM (active) | 23.5 nM (active) | 93.5 nM (active) | 5.3 nM (active) | 59 nM (active) | 469 nM (active) | 187 nM (active) | 2410 nM (active) | 166 nM (active) | 469 nM (active) |  | 7.7 nM (active) | 187 nM (active) | 18.7 nM (active) | 243 nM (active) |  |  |
| Cc1[nH]c2ccccc2c1CCNCc1ccc(C=CC(=O)NO)cc1 |  |  | 1650 nM (active) | 469 nM (active) | 148 nM (active) | 148 nM (active) | 148 nM (active) | 372 nM (active) | 469 nM (active) | 264 nM (active) | 271 nM (active) | 187 nM (active) | 105 nM (active) | 93.5 nM (active) | 153 nM (active) | 372 nM (active) | 469 nM (active) | 273 nM (active) | 611 nM (active) |  |
| O=C(O)c1ccc2c(c1)nc(Nc1cccc(Cl)c1)c1ccncc12 |  |  | inactive | 4690 nM (active) | 7430 nM (active) | 4690 nM (active) | 935 nM (active) | 2350 nM (active) | 18700 nM (active) | 4690 nM (active) | 12100 nM (active) | 2640 nM (active) | 7430 nM (active) | 14800 nM (active) | 3060 nM (active) |  | 3720 nM (active) | 7690 nM (active) | 19300 nM (active) |  |
| CC(C)c1ccc(Cn2ccc3c4c(N)nc(NC5CC5)nc4ccc32)cc1 |  |  | 4150 nM (active) | 14800 nM (active) | 3720 nM (active) | 2960 nM (active) | 743 nM (active) | 4690 nM (active) | 18700 nM (active) | 4690 nM (active) | 21500 nM (active) | 18700 nM (active) | 18700 nM (active) |  | 4850 nM (active) | 14800 nM (active) | 14800 nM (active) | 12200 nM (active) | 4320 nM (active) |  |
| CCOc1ccccc1OCCNC(C)Cc1ccc(OC)c(S(N)(=O)=O)c1 (stereo not given) |  |  | inactive | inactive | inactive | inactive | inactive | inactive | inactive | inactive | inactive | inactive | inactive | inactive | inactive |  | inactive | inactive | inactive | inactive |
| Cc1cc(Nc2cc(NC(=O)c3c(Cl)cccc3Cl)ccn2)nc(N)n1 |  |  | 930 nM (active) | 1480 nM (active) | 590 nM (active) | 1180 nM (active) | 132 nM (active) | 332 nM (active) | 18700 nM (active) | 1050 nM (active) | 6070 nM (active) | 11800 nM (active) | 1870 nM (active) |  | 8630 nM (active) | 935 nM (active) | 11800 nM (active) | 544 nM (active) | 544 nM (active) |  |
| Cc1cn2cc(C(=O)N(C)CCO)cc(N[C@@H]3CCOc4cccc(C)c43)c2n1 |  |  | inactive | inactive | inactive | inactive | inactive | inactive | inactive | inactive |  | inactive | inactive | inactive | inactive | inactive | inactive | inactive | inactive | inactive |
| O=C(O)CO.[NH2-].[NH2-].[Pt+2] |  |  | inactive | inactive | inactive | inactive | inactive | inactive | inactive | inactive | inactive | inactive | inactive |  | inactive | inactive | inactive | inactive | inactive | inactive |
| CNC(=O)c1nn(C)c2c1C(C)(C)Cc1cnc(Nc3ccc(N4CCN(C)CC4)cc3)nc1-2 |  |  | 2620 nM (active) | 11800 nM (active) | 1870 nM (active) | 2960 nM (active) | 590 nM (active) | 2350 nM (active) | 5900 nM (active) | 2350 nM (active) | 1710 nM (active) | 743 nM (active) | 662 nM (active) | 3320 nM (active) | 1530 nM (active) | 3720 nM (active) |  | 1720 nM (active) | 6850 nM (active) | inactive |
